VDR inhibitor = Inhibitors of the vitamin D receptor (VDR): qHTS; Vitamin D3 receptor (Homo sapiens), P11473; VDR-SRC2-3 peptide fluorescence polarization, 2 h; Potency, µM, for inactives: max response, negative = inhibition, most hits filed as inhibitors; hit rate 0.93% among 400,000; AID 504847, 2011
Target sequence (P11473 whole entry, looked up): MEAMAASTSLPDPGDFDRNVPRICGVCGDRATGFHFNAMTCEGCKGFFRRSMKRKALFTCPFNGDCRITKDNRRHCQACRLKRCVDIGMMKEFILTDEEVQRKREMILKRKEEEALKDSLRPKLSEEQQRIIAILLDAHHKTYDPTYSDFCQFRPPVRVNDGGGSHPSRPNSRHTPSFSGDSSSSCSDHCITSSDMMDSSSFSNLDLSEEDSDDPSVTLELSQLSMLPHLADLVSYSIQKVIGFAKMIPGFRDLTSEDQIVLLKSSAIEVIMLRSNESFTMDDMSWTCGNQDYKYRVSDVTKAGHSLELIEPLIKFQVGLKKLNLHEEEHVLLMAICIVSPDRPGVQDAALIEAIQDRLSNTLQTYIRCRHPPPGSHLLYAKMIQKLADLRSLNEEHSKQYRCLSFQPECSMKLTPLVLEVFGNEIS
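After 23 nl compound addition and a short centrifugation, plates sat for 2 hours at ambient temperature; polarization of fluorescence then indicated loss of VDR binding to peptide SRC2-3.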
Tau fluor cs = Counterscreen qHTS for Inhibitors of Tau Fibril Formation, Fluorescence Polarization. tau K18 P301L Alexa594 fluorescence, heparin fibrillization. Potency, µM (top dose mostly 57.7 µM), without a hit: at the highest dose activity change, negative = decrease. hit rate 0.93% among 280,000. AID 1463, 2008; note: nearly all actives have a fitted effect of over 55% in size
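Human K18 P301L tau (15 uM unlabeled plus 0.24 uM Alexa 594-labeled, final) in 100 mM sodium acetate pH 7 was mixed with compound and 20 uM heparin and incubated 6 hr at 37 C.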
Tau fibril ThT = qHTS for Inhibitors of Tau Fibril Formation, Thioflavin T Binding; Microtubule-associated protein tau (Homo sapiens), P10636; AID 1460, 2008; Potency, µM (doses to about 57.4 µM), without a hit: at the highest dose activity, negative = inhibition, most hits filed as inhibitors; recombinant tau K18 P301L (four-repeat tau fragment), heparin-induced fibrillization, ThT fluorescence; hit rate 2.1% among 270,000; note: nearly all actives have a fitted effect of over 55% in size
Target sequence (P10636 561-689 P618L limits assumed): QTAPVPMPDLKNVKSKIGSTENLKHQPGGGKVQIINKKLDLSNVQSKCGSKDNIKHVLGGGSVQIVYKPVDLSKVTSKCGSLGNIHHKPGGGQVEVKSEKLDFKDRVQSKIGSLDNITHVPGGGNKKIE
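Heparin-induced (20 uM) aggregation of recombinant human K18 P301L tau, 15 uM unlabeled with 0.24 uM labeled, pH 7 acetate buffer, 6 hr at 37 C with compound. Fibrils quantified by 30 uM ThT fluorescence after 1 hr ambient incubation.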
Tau FP inhib = qHTS for Inhibitors of Tau Fibril Formation, Fluorescence Polarization; Potency, µM (top dose mostly 57.7 µM), for inactives: top-dose activity, negative = inhibition, usual class: inhibitors; hit rate 0.39% among 280,000; Microtubule-associated protein tau (Homo sapiens), P10636; K18 P301L tau heparin fibrillization, Alexa594 FP, 6 h; note: nearly all actives have a fitted effect of over 55% in size
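Steps: dispense K18 P301L tau (15 uM plus 0.24 uM Alexa 594 tracer, final) in pH 7 sodium acetate; add compound; add heparin (20 uM final); incubate 6 hr, 37 C; add ThT (30 uM final); after 1 hr ambient, read FP.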
PLK1 PBD inh = qHTS for Inhibitors of PLK1-PDB (polo-like kinase 1 - polo-box domain): Primary Screen | Serine/threonine-protein kinase PLK1 (Homo sapiens), P53350 | Plk1 PBD binding of FITC phosphopeptide, fluorescence polarization | Potency, µM, for the others: max response, negative = inhibition, hits mostly inhibitors | hit rate 2.8% among 360,000; note: series mostly up to about 57 µM; nearly all actives have a fitted effect of over 65% in size
Sfp PPTase inh = qHTS Assay for Inhibitors of Bacillus subtilis Sfp phosphopantetheinyl transferase (PPTase). 4'-phosphopantetheinyl transferase ffp (Bacillus subtilis), Q9F4F7. Biochemical Sfp PPTase activity, qHTS. Potency, µM, without a hit: largest response in the series, negative = inhibition, most hits filed as inhibitors. hit rate 3.5% among 310,000;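 note: the enzyme is Sfp with the accession as filed and its product quenches rhodamine fluorescence; 0% = enzyme reaction without inhibitor and -100% = no enzyme wells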
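Fluorescence-quenching assay with 15 nM Sfp, 5 uM rhodamine-CoA and 12.5 uM BHQ-2-labelled ybbR peptide in pH 7.6 Hepes/MgCl2 buffer. Enzyme was pre-incubated with compound for 15 min at room temperature. Rate was taken from the 30-min fluorescence change (525/598 nm).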
TbPYK confirm = qHTS of Trypanosoma Brucei Inhibitors: Confirmatory Assay for Cherry-picked Compounds; recombinant TbPYK, Kinase-Glo ATP luminescence; AID 720569, 2013; shares compounds with PLK1 PBD inh; Potency, µM (doses to about 76.9 µM), without a hit: top-dose activity change, negative = inhibition, usual class: inhibitors; hit rate 67% among 890; note: nearly all actives have a fitted effect of over 70% in size
TbPYK orthogonal = qHTS of Trypanosoma Brucei Inhibitors: Orthogonal Assay for Cherry-picked Compounds | shares compounds with PLK1 PBD inh | recombinant TbPYK, ADP-Glo luminescence, 60 min | Potency, µM (highest dose often 76.9 µM), inactives show at the top dose activity change, negative = inhibition, actives largely listed as inhibitors | hit rate 62% among 890 | AID 720584, 2013; note: nearly all actives have a fitted effect of over 75% in size
* = called active by the depositor; ? = inconclusive; . = no result given. Shown are actives, neighbours in structure and some others; about 6% of the full set was active somewhere. Calls come from the whole dose curve; as a rule, active = well fitted curve in the direction sought with a large enough effect; inconclusive = small, poorly fitted or top-dose-only effect, or another doubt; inactive = no such curve, though single readings can be large; an effect the other way counts as inactive or inconclusive. Unless noted, % is set by controls: 0 for no effect and ±100 for the full control effect; potency is the fitted concentration of half-maximal effect.

SMILES | VDR inhibitor | Tau fluor cs | Tau fibril ThT | Tau FP inhib | PLK1 PBD inh | Sfp PPTase inh | TbPYK confirm | TbPYK orthogonal
CCOc1ccccc1NC(=O)CSc1nc2c(oc3ccccc32)c(=O)n1-c1ccc(F)cc1 | 3.9% | -16.2% | -5.8% | -14.6% | . | . | . | .
CCc1ccc(-n2c(=O)c3c4c(sc3n(CC(=O)N3CCCCC3CC)c2=O)CCC4)cc1 (stereo not given) | -7.3% | -0.4% | -2.4% | -2.1% | . | . | . | .
Cc1ccc(CN(C)C(=O)c2cc(COc3cccc(C(F)(F)F)c3)on2)o1 | 89.1µM* | . | . | . | ? | 20µM* | 12.6µM* | 11.2µM*
COc1cc2c(cc1OC)C(=O)C(Br)CC2 (stereo not given) | . | . | . | . | 0.947µM* | . | 10µM* | 5.62µM*
CSC1CCCCC1(O)CSc1nc2c(cc1C#N)CCCC2 (stereo not given) | -15.0% | -9.2% | -17.7% | 1.5% | 26.7µM* | 50.1µM* | 7.94µM* | 8.91µM*
COc1cccc(CNc2ccc3[nH]c(=O)[nH]c3c2)c1OCc1ccc(F)cc1 | 2.8% | . | . | . | -9.3% | -9.5% | . | .
CC(C)c1ccc(CN(Cc2ccco2)c2cnc(S(C)(=O)=O)nc2C(=O)Nc2ccc(F)cc2)cc1 | 0.1% | -4.4% | 6.5% | -3.7% | . | . | . | .
Cc1ccccc1NC(=O)/C(C#N)=C/c1ccc(-c2ccc(Cl)c(C(=O)O)c2)o1 | -10.1% | . | . | . | -1.9% | 9.9% | . | .
COc1ccc(S(=O)NC2CCCCC2)c(OC)c1C (stereo not given) | 0.7% | 0.2% | ? | 9.4% | -19.3% | 50.1µM* | 22.4µM* | 20µM*
O=C(CSc1ccc(-c2nc3ccccc3[nH]2)cn1)N1CCN(C(=O)c2ccco2)CC1 | ? | -8.5% | -13.1% | -9.3% | 29.9µM* | -4.2% | ? | ?
COCCN=C1NN=C(c2ccc(C)c([N+](=O)[O-])c2)CS1 | ? | -7.2% | ? | 3.4% | 26.7µM* | -25.6% | ? | ?
CC(C)(C)C1=Nn2c(nnc2-c2n[nH]c3c2CCC3)SC1 | ? | 5.3% | 0.0% | -2.6% | 23.8µM* | 25.1µM* | 10µM* | 10µM*
CSc1ncc(Cl)c(C(=O)Nc2nc3ccc(F)cc3s2)n1 | 18.3% | -0.7% | 0.1% | ? | . | . | . | .
COCCn1nnnc1C(c1cc2cc(OC)c(OC)cc2[nH]c1=O)N1CCN(c2ccc(O)cc2)CC1 (stereo not given) | 2.0% | 12.0% | 10.5% | 9.7% | ? | ? | 6.31µM* | 15.8µM*
N#Cc1cc(-c2ccccc2)nn1-c1ccccc1 | ? | ? | ? | ? | 5.97µM* | 17.8µM* | 2.51µM* | 3.16µM*
C=C(C)CSC1=C(C#N)C(c2ccccc2Cl)CC(=O)N1 (stereo not given) | ? | -13.3% | -10.8% | -10.7% | 13.4µM* | 44.7µM* | 5.01µM* | 8.91µM*
CCc1nc2oc(C(=O)c3ccccc3)c(N)c2c2c1COC(C)(C)C2 | 2.3% | -10.3% | -8.0% | 2.3% | -5.2% | 6.1% | . | .
CCCCN(CC)C(=O)CCCn1c(=O)c2cccn2c2ccccc21 | 5.1% | -15.9% | -20.3% | -9.7% | . | . | . | .
COc1ccc(-c2noc(CCC(=O)N3CCN(c4ccccc4)CC3)n2)cc1 | -1.4% | . | . | . | -8.2% | . | . | .
CCN1CCN(c2nc(C)nc3c2sc(=S)n3C)CC1 | 25.1µM* | -8.9% | ? | -10.3% | 2.99µM* | 2.82µM* | 5.62µM* | 15.8µM*
N#C/C(=C/c1ccc(O)cc1)c1nc(-c2ccc(-c3ccccc3)cc2)cs1 | -1.4% | ? | ? | ? | . | . | . | .
O=C(c1ccc(N2CCOCC2)c([N+](=O)[O-])c1)N1CCN(c2ccccc2)CC1 | 19.8% | . | . | . | ? | . | . | .
O=[N+]([O-])c1cnc(Sc2ccncn2)c([N+](=O)[O-])c1 | . | . | . | . | 1.19µM* | . | -90.3% | ?
COC(=O)c1ccc2c(=O)n(CCCCCC(=O)NCCc3ccc(Cl)cc3)c(=O)[nH]c2c1 | 8.5% | -10.0% | ? | ? | . | . | . | .
CC1=CC(=O)C(Sc2ccc(C)cc2)=CC1=O | . | . | . | . | 0.844µM* | . | 1.26µM* | 2.51µM*
SMILES | VDR inhibitor | Tau fluor cs | Tau fibril ThT | Tau FP inhib | PLK1 PBD inh | Sfp PPTase inh | TbPYK confirm | TbPYK orthogonal
CC(C)(C)OC(=O)N1O[C@H]2CC1[C@@H]1[C@@H]2N=NN1CCc1ccncc1 | -18.4% | . | . | . | -5.3% | . | 7.94µM* | 14.1µM*
CCCCCC(=O)NNC(=S)NC(=O)c1cccc([N+](=O)[O-])c1 | ? | -17.3% | -6.8% | -6.2% | 15µM* | ? | 11.2µM* | 14.1µM*
O=C(c1ccccc1)c1cc(Cl)ccc1N1C(=O)C=CC1=O | 25.1µM* | -1.0% | 11.0% | -9.2% | 2.99µM* | 3.16µM* | 5.01µM* | 10µM*
CCOC(=O)c1c(S(=O)(=O)N2CCC(C(=O)Nc3ccc(C)cn3)CC2)c(C)n(C)c1C | 1.5% | -8.2% | -4.2% | -2.5% | . | . | . | .
CCOc1ccccc1NC(=O)C(c1ccccc1)N1CCN(C(=O)c2ccco2)CC1 (stereo not given) | -13.2% | . | . | . | -4.4% | . | . | .
COc1ccccc1N1CCN(/N=C\c2ccccc2)CC1 | -6.4% | . | . | . | 4.4% | 5.9% | . | .
CCOc1cc(C2Nc3ccccc3C(=O)N2Cc2ccco2)ccc1O (stereo not given) | -14.1% | . | . | . | . | . | . | .
CC(C)c1ccc(C(=O)Nc2nnc(S(=O)(=O)N3CCCCC3)s2)cc1 | 4.2% | . | . | . | -11.9% | 20.8% | . | .
O=S(=O)(c1cnc2ccccc2c1)N1CCN(c2nc(-c3cccs3)nc3ccccc23)CC1 | -3.3% | . | . | . | . | . | . | .

Bioassay records (PubChem BioAssay)
